# Reference: PubChem BioAssay AID463173 (ICCB-Longwood Screening Facility, Harvard Medical School, 2010)
# About 4,300 (8.3%) of roughly 52,000 compounds were called active. The sample as a whole holds a higher share of actives than the screen did. Values without a mark were called inactive. Cut-off read from the data, not from the text of the source: active = survival mostly below about 52% (no sharp cut-off); inactive = mostly above about 56%.
# System: DeltatarO mutant
# Assay: S. aureus survival, RN4220 and DeltatarO strains – OD600, teichoic acid synthesis inhibitors, primary screen (AID 463173)
# Conditions: S. aureus RN4220 wild type/DeltatarO growth, OD600, 18 h, stronger effect = lower value, screened at 18.75 µg/mL (by protocol)
row,SMILES,survival
1,CC(=O)N1CCc2cc(Br)cc(S(=O)(=O)CCC(=O)N3CCN(c4cccc(C)c4C)CC3)c21,45% (active)
2,CCc1ccc(CNC(=O)c2ccc3c(c2)nc2n3CCCCC2)cc1,79%
3,COc1ccc(/C=C(/C#N)c2nc(-c3cc4ccccc4oc3=O)cs2)cc1,78%
4,O=C(Nc1ccc(Br)cc1)c1ccc2c3c(onc13)-c1ccccc1C2=O,72%
5,CC(C)N(C(C)C)S(=O)(=O)c1ccccc1,100%
6,CN(c1ccc(F)cc1)S(=O)(=O)N1CCCC(C(=O)NCc2cccc(Br)c2)C1 (stereo not drawn),72%
7,CCN(c1ccccc1)c1nnc(NC(=O)Nc2ccc(Br)cc2F)s1,97%
8,O=C(c1ccccc1Cl)N1CCC(c2nc3ccccc3s2)CC1,57%
9,O=C(CC1(O)C(=O)N(CCc2ccccc2)c2ccc(Br)cc21)c1ccccc1 (stereo not drawn),25% (active)
10,COc1ccc2c(c1)c1c(c(=O)n(Cc3ccccc3)c(=O)n1CC(=O)Nc1ccccc1F)n2C,109%
11,Cn1nnc2c(N3CCN(c4ccc(F)cc4)CC3)ncnc21,99%
12,CCOC(=O)Cn1cc2c(c1-c1ccc(Cl)cc1)c(=O)n(C)c(=O)n2C,60%
13,CCCN1C(=O)C(Cc2nc3ccccc3c(=O)n2-c2cccc(C)c2)c2ccccc21 (stereo not drawn),36% (active)
14,Cc1ccccc1NS(=O)(=O)c1nnc(NC(=O)c2ccco2)s1,88%
15,CCc1cccc(C)c1NC(=O)C(CC)Sc1nncn2c1cc1occc12 (stereo not drawn),53% (active)
16,Cc1ccccc1-c1ncnn1-c1sc2c(c1C#N)CCCCC2,72%
17,CCN(CC)C(=O)CSc1nnc(Cc2ccccc2)n1CC,50%
18,COc1ccc(OC)c(NC(=O)Nc2cccc(OCc3cc(=O)n4cc(C)ccc4n3)c2)c1,101%
19,CC1CCc2nc3ncn(Cc4cccc(F)c4)c(=O)c3cc2C1 (stereo not drawn),102%
20,COc1ccccc1CNc1ncnc2c1c(-c1ccccc1)cn2-c1cccc(C)c1,80%
21,Cc1ccc(Cn2c(=O)n(Cc3ccccc3Cl)c(=O)c3ccccc32)cc1,48% (active)
22,Cc1ccc(N2CCN(C(=O)c3c(C)oc4ncnc(N5CCCCC5)c34)CC2)c(C)c1,77%
23,CN(CCCNC(=O)c1cc2c(=O)n(C)c3ccccc3c2s1)Cc1ccccc1,94%
24,Cc1cn2c(=O)cc(COC(=O)c3cccc(NC(=O)c4ccc(C(C)(C)C)cc4)c3)nc2s1,103%

row,SMILES,survival
1,Cc1ccc(-c2cnc(NCc3ccc(C(F)(F)F)cc3)n2C)cc1,-5% (active)
2,CCc1cccc(CC)c1NC(=O)Cc1csc(C)n1,42% (active)
3,N#Cc1ccccc1CSc1nnc(-c2ccc(Br)cc2)o1,92%
4,CCOc1ccc(Cc2nc(C)c(CC(N)=O)c(=O)[nH]2)cc1,71%
5,Cc1cccc(NC(=O)C(Cc2ccccc2)n2cccc2)c1C (stereo not drawn),75%
6,Cc1ccc(-c2nc3ccccc3[nH]2)cc1NC(=O)COc1cccc(C)c1C,43%
7,Cc1cccc(NC(=O)CC2Nc3ccccc3NC2=O)c1 (stereo not drawn),71%
8,CC1CCN(S(=O)(=O)c2ccc3c(c2)oc(=O)n3CC(=O)NCc2ccc(F)cc2)CC1,111%
9,O=C(Cn1ncc2c3ccccc3n(Cc3cccc(Cl)c3)c2c1=O)NCCC1=CCCCC1,90%
10,CCn1c2ccccc2c2cc(C3C(C#N)=C(N)Oc4n[nH]c(C(C)C)c43)ccc21 (stereo not drawn),3% (active)
11,CCOc1ccc(NC(=O)C(CC)n2nc(-c3ccc(C)c(C)c3)ccc2=O)cc1 (stereo not drawn),68%
12,CC(C)COC(=O)/C(C#N)=C\c1ccc(-c2ccccc2Cl)o1,67%
13,Cc1ccc(CN2CCCN(CC(=O)Nc3ccc(C)cc3C)S2(=O)=O)cc1,89%
14,CCC(=O)N1CCc2cc(Br)cc(S(=O)(=O)NCCc3cccc(C)c3)c21,102%
15,COc1ccc(N2CC(NC(=O)C(c3ccccc3)c3ccccc3)CC2=O)cc1OC (stereo not drawn),90%
16,COc1ccc(-c2cn3cccnc3n2)cc1NC(=O)Cc1ccccc1,82%
17,CC(=O)Nc1c(C(=O)Nc2ccccc2F)oc2ccccc12,119%
18,CCOCCc1nn2c(=O)cc(COC(=O)c3ccc(NC(=O)C4CCCCC4)cc3)nc2s1,70%
19,Cc1ccc2nc(N3CCN(c4cccc(Cl)c4)CC3)c3nnnn3c2c1,88%
20,Cc1cc2nn(-c3ccc(F)cc3)nc2cc1NC(=O)c1cc(Cl)ccc1Cl,141%
21,COc1ccc(-c2noc(-c3ccc(NCc4ccco4)c([N+](=O)[O-])c3)n2)cc1,43%
22,Cc1ccc(CN(C(=O)COc2ccc(Cl)c(C)c2)c2ccccn2)o1,52%
23,COc1ccc(OC)c(CNC(=O)CCn2c(=O)c3cccn3c3ccc(F)cc32)c1,58%
24,CCOc1ccc(OCC)c(NC(=O)C2CCN(S(=O)(=O)c3ccc(Br)s3)CC2)c1,80%

row,SMILES,survival
1,CCOC(=O)c1cc(-c2ccc(F)cc2)n(CC(=O)NCc2ccc(OC)cc2)c1C,75%
2,O=C1C2C3c4ccccc4C(c4ccccc43)C2C(=O)N1Cc1ccccn1 (stereo not drawn),83%
3,CC(=O)c1cccc(NC(=O)C(CC(C)C)NS(=O)(=O)c2ccc3c(c2)CCN3C(C)=O)c1 (stereo not drawn),115%
4,Cn1c(=O)c2c(nc(SCC(=O)Nc3ccc(F)cc3)n2Cc2ccc(Cl)cc2)n(C)c1=O,31% (active)
5,CCC(C)NC(=O)c1c(C)oc2ncn(CC(C)C)c(=O)c12 (stereo not drawn),79%
6,COc1cccc(-c2ccc(-c3noc(-c4ccccc4Br)n3)c(OC)n2)c1,37%
7,CC(C)(C)OC(=O)N1CCC(c2c(C(=O)NCc3ccco3)cnn2-c2ccc(F)cc2F)CC1,83%
8,Cc1ccc(-c2nnc(Nc3ccc(Cl)c(Cl)c3)c3ccccc23)cc1S(=O)(=O)NCCO,79%
9,COCCCNC(=O)c1nn(C)c2c1CS(=O)(=O)c1ccccc1-2,99%
10,CC1=C(C(=O)Nc2ccccc2)C(c2ccc[nH]2)n2ncnc2N1 (stereo not drawn),20% (active)
11,CC1(C(=O)C[n+]2cccc(C(N)=O)c2)CCC(=O)O1 (stereo not drawn),92%
12,Cn1c(=O)c2c(nc(SCC(=O)Nc3ccccc3F)n2Cc2ccccc2F)n(C)c1=O,65%
13,O=C(CN1C(=O)CSc2ccc(S(=O)(=O)N3CCCCC3)cc21)NCc1ccc(F)cc1Cl,79%
14,COc1cc2c(cc1OC)C(COc1ccc(F)cc1)N(C(=O)c1ccc(S(=O)(=O)N3CCCC3)cc1)CC2 (stereo not drawn),81%
15,O=c1c2oc3ccccc3c2n(Cc2ccccc2F)c(=O)n1Cc1ccccc1,46% (active)
16,O=C(CCc1ccccc1)NCc1nc2cccnc2n1Cc1ccc(F)cc1,-4% (active)
17,Cc1ccc(OCC(=O)Nc2ccc(S(=O)(=O)N3CCOCC3)cc2)c(C)c1,94%
18,CCCCOC(=O)/C(C#N)=C/c1ccc(-c2cccc(C(F)(F)F)c2)o1,46% (active)
19,Cc1cccc(N2CCN(S(=O)(=O)c3ccc4c(c3)CC(=O)N4C)CC2)c1C,129%
20,Cn1c(C(=O)N(Cc2ccccc2)C(C)(C)C)cc2sccc21,109%
21,COc1ccccc1CNC(=O)c1ccc2c(c1)CCN2S(=O)(=O)c1ccc(Cl)cc1,82%
22,C=CCSc1nsc(N)n1,75%
23,CCOc1cc(CNC(=O)c2cc(-c3ccccc3)n[nH]2)cc(OCC)c1OCC,98%
24,O=C(CN1C(=O)COc2ccc(S(=O)(=O)N3CCOCC3)cc21)N1CCN(c2ccc(F)cc2)CC1,99%

row,SMILES,survival
1,CC(=O)c1cccc(NC(=O)CN2C=NS(=O)(=O)c3ccc(C)cc32)c1,89%
2,CC1(C)N([O-])C2=C(CCCC2)[N+]1=O,83%
3,CC(=O)N1CCCc2cc(S(=O)(=O)N3CCCC(C(=O)Nc4cccc(Cl)c4C)C3)ccc21 (stereo not drawn),67%
4,CCOc1ccccc1CNC(=O)C1CCN(c2nnc(C)c3c(C)n(-c4ccc(C)cc4)nc23)CC1,68%
5,Cc1cc2oc(=O)c(CC(=O)O)c(C)c2c2occ(-c3ccc(F)cc3)c12,49%
6,CCNc1sc(S(C)(=O)=O)nc1S(=O)(=O)c1ccc(C)cc1,125%
7,O=C(/C=C/c1ccco1)ON1C(=O)c2ccccc2C1=O,91%
8,Cc1ccc(CN2CCSc3ccc(C(=O)N4CCN(c5ccccc5)CC4)cc32)cc1,63%
9,Cc1ccc(C(=O)NC2(C(F)(F)F)C(=O)Nc3c2c(=O)[nH]c(=O)n3CCc2ccccc2)cc1 (stereo not drawn),74%
10,Cc1cc(SCCN2CCOCC2)nc2ccccc12,68%
11,COc1ccc(NC(=O)Cn2c(SCc3cc(C)ccc3C)nc3ccncc32)c(OC)c1OC,61%
12,Cc1ccc(C2Nc3ccccc3-n3c(-c4ccccc4)c4c(=O)n(C)c(=O)n(C)c4c32)o1 (stereo not drawn),59%
13,CS(=O)(=O)N1CCc2cc(C(=O)Nc3ccc(S(N)(=O)=O)cc3)ccc21,48%
14,Cc1cccc(C)c1NC(=O)CSc1nc(-c2ccccc2)nc2c1Cc1c(CO)cnc(C)c1O2,87%
15,Oc1ccccc1-c1nnc(SCc2ccccc2)o1,86%
16,COc1ccc(NC(=O)c2nnn(Cc3ccc(Br)cc3F)c2N)c(OC)c1,68%
17,Cc1[nH]c2ccccc2c1C1(O)C(=O)N(Cc2ccccc2Cl)c2ccccc21 (stereo not drawn),51%
18,CCC(C)OC(=O)/C(C#N)=C\c1ccc(-c2ccccc2Cl)o1 (stereo not drawn),58% (active)
19,CCOC(=O)c1ccc(Nc2c(-c3ccc(O)cc3)nc3nc[nH]n23)cc1,91%
20,Cc1noc(-c2ccccc2OCC(=O)Nc2ccccc2[N+](=O)[O-])n1,39% (active)
21,CCOc1cccc2cc(-c3cn4c(n3)sc3ccccc34)c(=O)oc12,72%
